Results from PubChem BioAssay (NCI).
The panel holds about 83,000 compounds, 20% with a hit somewhere; the sample as a whole holds those more often.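 48-hour exposure, single concentration, 96-well plates; percent growth endpoint where 0 means no net growth. Active: below 10.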 The source made the active and inactive calls.

Assays:
Assay in all cases: NCI-60 one-dose screen, 48 h (100 = growth as untreated, 0 = no growth, -100 = all killed)
Details in all cases: 10 µM unless noted
SR leukemia = tested on: SR leukemia
RPMI-8226 leukemia = tested on: RPMI-8226 leukemia
OVCAR-8 ovarian = tested on: OVCAR-8 ovarian
OVCAR-5 ovarian = tested on: OVCAR-5 ovarian
OVCAR-4 ovarian = tested on: OVCAR-4 ovarian
SK-OV-3 ovarian = tested on: SK-OV-3 ovarian
IGROV1 ovarian = tested on: IGROV1 ovarian
OVCAR-3 ovarian = tested on: OVCAR-3 ovarian
HS 578T breast = tested on: HS 578T breast
NCI/ADR-RES ovarian = tested on: NCI/ADR-RES ovarian
T-47D breast = tested on: T-47D breast
BT-549 breast = tested on: BT-549 breast
MDA-MB-435 melanoma = tested on: MDA-MB-435 melanoma
MCF7 breast = tested on: MCF7 breast
HCT-116 colon = tested on: HCT-116 colon
HCC-2998 colon = tested on: HCC-2998 colon
KM12 colon = tested on: KM12 colon
SW-620 colon = tested on: SW-620 colon

Measured: growth

COc1ccc(S(=O)(=O)N(C)c2oc(-c3ccc(Cl)cc3)nc2C#N)cc1
inactive: SR leukemia 29.3% | RPMI-8226 leukemia 69.7% | OVCAR-8 ovarian 96% | OVCAR-5 ovarian 94.6% | OVCAR-4 ovarian 76.4% | SK-OV-3 ovarian 91.2% | IGROV1 ovarian 77.7% | OVCAR-3 ovarian 82.2% | HS 578T breast 64.9% | NCI/ADR-RES ovarian 58.6% | T-47D breast 74.5% | BT-549 breast 74.7% | MCF7 breast 52.5% | HCT-116 colon 72% | HCC-2998 colon 76.2% | KM12 colon 56.6%
active: MDA-MB-435 melanoma -3.32%

COC(=O)[C@@H](Cc1c[nH]c2ccccc12)NC(=O)[C@H](Cc1ccccc1)NCc1ccncc1
inactive: SR leukemia 99.2% | RPMI-8226 leukemia 84.6% | OVCAR-8 ovarian 89.1% | OVCAR-5 ovarian 101% | OVCAR-4 ovarian 98.7% | SK-OV-3 ovarian 94% | IGROV1 ovarian 101% | OVCAR-3 ovarian 101% | HS 578T breast 99.3% | NCI/ADR-RES ovarian 99.9% | T-47D breast 93.2% | BT-549 breast 96.5% | MDA-MB-435 melanoma 113% | MCF7 breast 110% | HCT-116 colon 87.4% | HCC-2998 colon 112% | KM12 colon 96.5%

CCCC[N+]1(C)CCN=C1Cc1ccccc1 (centres undefined)
inactive: SR leukemia 94.4% | RPMI-8226 leukemia 75.7% | OVCAR-8 ovarian 97.2% | OVCAR-5 ovarian 103% | OVCAR-4 ovarian 109% | SK-OV-3 ovarian 109% | IGROV1 ovarian 106% | OVCAR-3 ovarian 103% | NCI/ADR-RES ovarian 107% | T-47D breast 101% | BT-549 breast 123% | MDA-MB-435 melanoma 104% | SW-620 colon 98.4% | MCF7 breast 100% | HCT-116 colon 101% | HCC-2998 colon 93.7% | KM12 colon 118%

Clc1nc(N2CCC[N+]3(CC2)CC[N+]2(CCCNCC2)CC3)nc(N2CCC[N+]3(CC2)CC[N+]2(CCCNCC2)CC3)n1 (centres undefined)
inactive: SR leukemia 90.4% | RPMI-8226 leukemia 99.8% | OVCAR-8 ovarian 86% | OVCAR-5 ovarian 113% | OVCAR-4 ovarian 98.4% | SK-OV-3 ovarian 76.2% | IGROV1 ovarian 97.3% | OVCAR-3 ovarian 92.2% | NCI/ADR-RES ovarian 92.6% | T-47D breast 95% | BT-549 breast 95.1% | MDA-MB-435 melanoma 90% | SW-620 colon 98.2% | MCF7 breast 91.3% | HCT-116 colon 87% | HCC-2998 colon 97.9% | KM12 colon 94.4%

O=C1/C(=C/c2cccc(Br)c2)COc2ccc(O)c(O)c21
active: RPMI-8226 leukemia -12.7% | OVCAR-8 ovarian 3.75% | OVCAR-5 ovarian -31.5% | OVCAR-4 ovarian 0.231% | IGROV1 ovarian -44.1% | OVCAR-3 ovarian -78% | NCI/ADR-RES ovarian 7.25% | T-47D breast -14.3% | BT-549 breast -19.2% | MDA-MB-435 melanoma -34.7% | SW-620 colon -25.1% | MCF7 breast 6.49% | HCT-116 colon -51% | HCC-2998 colon -58.8% | KM12 colon -60.9%
inactive: SR leukemia 13.6% | SK-OV-3 ovarian 62.9%

CO[C@H]1CC(c2ccc[nH]2)=N[C@]12O[C@@H](C)C[C@@H]1CCCCCCCc3ccc([nH]3)[C@H]12
inactive: OVCAR-8 ovarian 14.8% | OVCAR-5 ovarian 29.7% | OVCAR-4 ovarian 29.2% | SK-OV-3 ovarian 30% | IGROV1 ovarian 28.9% | OVCAR-3 ovarian 29.2% | NCI/ADR-RES ovarian 17.1% | T-47D breast 11.8% | BT-549 breast 33.7% | MDA-MB-435 melanoma 15.2% | SW-620 colon 21.5% | MCF7 breast 16.5% | HCC-2998 colon 22.1% | KM12 colon 18.3%
active: SR leukemia 9.34% | RPMI-8226 leukemia -1.79% | HCT-116 colon 8.1%

Cc1[nH]c(C(=O)Nc2ccc(C(N)=O)cc2OC(C)C)c(Cl)c1Cl
inactive: SR leukemia 79.2% | RPMI-8226 leukemia 90.4% | OVCAR-8 ovarian 101% | OVCAR-5 ovarian 98.3% | OVCAR-4 ovarian 98.2% | SK-OV-3 ovarian 96.4% | IGROV1 ovarian 95.1% | OVCAR-3 ovarian 105% | NCI/ADR-RES ovarian 112% | T-47D breast 74.9% | BT-549 breast 95.4% | MDA-MB-435 melanoma 105% | SW-620 colon 105% | MCF7 breast 88.7% | HCT-116 colon 98.3% | HCC-2998 colon 110% | KM12 colon 98.5%

O=C1c2c(c3c4cc(F)ccc4oc3c3[nH]c4ccccc4c23)C(=O)N1O
inactive: RPMI-8226 leukemia 26.2% | OVCAR-8 ovarian 50.8% | OVCAR-5 ovarian 100% | OVCAR-4 ovarian 61.4% | SK-OV-3 ovarian 55.7% | IGROV1 ovarian 25.6% | OVCAR-3 ovarian 25.5% | HS 578T breast 65.2% | NCI/ADR-RES ovarian 45.6% | BT-549 breast 44.8% | MDA-MB-435 melanoma 48.9% | MCF7 breast 17.3% | HCT-116 colon 23.4% | HCC-2998 colon 70.3% | KM12 colon 39.5%
active: SR leukemia 9.66% | T-47D breast 5.76%

C=C(c1ccc(C(=O)O)c(F)c1)c1cc2c(cc1C)C(C)(C)C=CC2(C)C
inactive: SR leukemia 91.6% | RPMI-8226 leukemia 26.3% | OVCAR-8 ovarian 82.8% | OVCAR-5 ovarian 111% | OVCAR-4 ovarian 81.2% | SK-OV-3 ovarian 73% | IGROV1 ovarian 90.4% | OVCAR-3 ovarian 92.5% | NCI/ADR-RES ovarian 83.1% | T-47D breast 58.9% | BT-549 breast 87.4% | MDA-MB-435 melanoma 95.3% | SW-620 colon 110% | MCF7 breast 52.5% | HCT-116 colon 85.4% | HCC-2998 colon 112% | KM12 colon 66.6%

C#Cc1cccc(Nc2nc(Cl)nc3cc(NC(=O)CCl)ccc23)c1
active: SR leukemia -39.7% | RPMI-8226 leukemia -47.6% | OVCAR-8 ovarian -23.9% | OVCAR-5 ovarian -92% | OVCAR-4 ovarian -66.4% | SK-OV-3 ovarian -18.9% | IGROV1 ovarian -59.8% | OVCAR-3 ovarian -88.1% | NCI/ADR-RES ovarian -14.4% | T-47D breast -44.7% | BT-549 breast -89.3% | MDA-MB-435 melanoma -76.7% | SW-620 colon -77.8% | MCF7 breast -49.5% | HCT-116 colon -90.1% | HCC-2998 colon -84% | KM12 colon -62.5%

CSc1nc(N)c2c(n1)NC(c1ccccc1)C1CCc3ccccc3C1=N2 (centres undefined)
active: SR leukemia 8.22%
inactive: RPMI-8226 leukemia 36.6% | OVCAR-8 ovarian 42.1% | OVCAR-5 ovarian 121% | OVCAR-4 ovarian 41.6% | SK-OV-3 ovarian 85.8% | IGROV1 ovarian 40.4% | OVCAR-3 ovarian 43.9% | HS 578T breast 62% | NCI/ADR-RES ovarian 35.8% | T-47D breast 33.5% | BT-549 breast 73.9% | MDA-MB-435 melanoma 55.9% | MCF7 breast 57.1% | HCT-116 colon 32.3% | HCC-2998 colon 88.8% | KM12 colon 48.3%

COc1ccc(S(=O)(=O)Oc2ccc(-c3sc4cc(OS(=O)(=O)c5ccc(OC)cc5)ccc4c3C(=O)c3ccc(OCCN4CCCCC4)cc3)cc2)cc1
inactive: SR leukemia 102% | RPMI-8226 leukemia 109% | OVCAR-8 ovarian 108% | OVCAR-5 ovarian 95.7% | OVCAR-4 ovarian 97.7% | SK-OV-3 ovarian 95.9% | IGROV1 ovarian 99.3% | OVCAR-3 ovarian 100% | NCI/ADR-RES ovarian 110% | T-47D breast 94.2% | BT-549 breast 94.1% | MDA-MB-435 melanoma 105% | SW-620 colon 108% | MCF7 breast 91.3% | HCT-116 colon 98.8% | HCC-2998 colon 105% | KM12 colon 99.1%

CCN1C(=O)N(CC)C2C1NN=c1s/c(=C\c3ccc(F)cc3)c(=O)n12 (centres undefined)
inactive: SR leukemia 11.1% | RPMI-8226 leukemia 21.3% | OVCAR-5 ovarian 33.1% | OVCAR-4 ovarian 46.4% | SK-OV-3 ovarian 37.2% | IGROV1 ovarian 23% | HS 578T breast 12.4% | T-47D breast 57.8% | BT-549 breast 14.5% | MCF7 breast 18.2% | HCT-116 colon 13.6% | HCC-2998 colon 18.8%
active: OVCAR-8 ovarian 2.37% | OVCAR-3 ovarian -25.9% | NCI/ADR-RES ovarian 1.08% | MDA-MB-435 melanoma -38.8% | KM12 colon 7.33%

c1ccc2c(-c3cnn4cc(-c5ccc(N6CCNCC6)cc5)cnc34)ccnc2c1
active: SR leukemia -19.1% | RPMI-8226 leukemia -52.8% | OVCAR-8 ovarian -46.9% | OVCAR-5 ovarian -85.3% | OVCAR-4 ovarian -65.8% | SK-OV-3 ovarian -86.4% | IGROV1 ovarian -79.7% | OVCAR-3 ovarian -83.2% | NCI/ADR-RES ovarian -42.5% | T-47D breast -45.9% | BT-549 breast -80.9% | MDA-MB-435 melanoma -99.4% | SW-620 colon -52.3% | MCF7 breast -64.1% | HCT-116 colon -98.4% | HCC-2998 colon -63.8% | KM12 colon -72.7%

O=C(Nc1ncc(Cc2ccc(Cl)cc2)s1)C1=NCCCCN1
inactive: SR leukemia 106% | RPMI-8226 leukemia 97% | OVCAR-8 ovarian 106% | OVCAR-5 ovarian 105% | OVCAR-4 ovarian 105% | SK-OV-3 ovarian 106% | IGROV1 ovarian 107% | OVCAR-3 ovarian 110% | NCI/ADR-RES ovarian 106% | T-47D breast 92.5% | BT-549 breast 104% | MDA-MB-435 melanoma 101% | SW-620 colon 103% | MCF7 breast 89.1% | HCT-116 colon 100% | HCC-2998 colon 118% | KM12 colon 103%

CN1CCN(Cc2ccc(NC(=O)c3cncc(C#Cc4cnc(N)c5ncccc45)c3)cc2Cl)CC1
active: SR leukemia -1.93% | SW-620 colon 2.96%
inactive: RPMI-8226 leukemia 73.1% | OVCAR-8 ovarian 101% | OVCAR-5 ovarian 95.1% | OVCAR-4 ovarian 104% | SK-OV-3 ovarian 109% | IGROV1 ovarian 110% | OVCAR-3 ovarian 116% | NCI/ADR-RES ovarian 74.9% | T-47D breast 121% | BT-549 breast 105% | MDA-MB-435 melanoma 94.2% | MCF7 breast 65.6% | HCT-116 colon 14.6% | HCC-2998 colon 106% | KM12 colon 23%

O=c1c(/C=C/c2c(O)ccc3ccccc23)nnc2sc(-c3cccc([N+](=O)[O-])c3)nn12
inactive: SR leukemia 28.3% | RPMI-8226 leukemia 57.3% | OVCAR-8 ovarian 22.4% | OVCAR-5 ovarian 82.1% | OVCAR-4 ovarian 25.5% | SK-OV-3 ovarian 46% | IGROV1 ovarian 43.1% | OVCAR-3 ovarian 15.2% | HS 578T breast 68.3% | NCI/ADR-RES ovarian 29.4% | T-47D breast 33.6% | BT-549 breast 65.1% | MDA-MB-435 melanoma 47.5% | MCF7 breast 27.4% | HCT-116 colon 10.5% | HCC-2998 colon 60.9% | KM12 colon 37.2%
